Activity calls are given as the source filed them. Unless noted, how the calls were made is not given here.

Experiment [1] can be described thus: compound effects on lung adenocarcinoma cell viability – A549, calcein-AM fluorescence, 48 h, basal, profiling panel (AID 1162). Further: test concentration not given here. The note with it: higher = more signal.
A short description of experiment [2]: compound effects on differentiated 3T3-L1 adipocyte viability – cell-based, 3T3-L1 adipocytes, calcein-AM fluorescence, 48 h, basal, profiling panel (AID 1163). Further: test concentration not given here. The following applies: 3T3-L1 adipocytes viability, higher = more signal.
Experiment [3] in a line: compound effects on hepatocellular carcinoma cell viability – HepG2, calcein-AM fluorescence, 48 h, basal, profiling panel (AID 1164). Further: test concentration not given here. The note with it: higher = more signal.
Experiment [4] in a line: compound effects on multiple myeloma cell viability – MM1S, calcein-AM fluorescence, 48 h, basal, profiling panel (AID 1165).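 Further: viability of MM1S multiple myeloma cells under basal unstimulated conditions; test concentration not given here.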 The following applies: higher = more signal.
Experiment [5] in a line: calcein-AM signal in unstimulated myeloma cells – cell-based, calcein-AM fluorescence, 48 h, PK04 Diversity Set, profiling panel (AID 1166).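 Further: cells grown under basal conditions without added stimulus; test concentration not given here.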 The following applies: RPMI8226 myeloma viability, higher = more signal.
Experiment [6] is described as follows: JC-1 mitochondrial signal, unstimulated HepG2 cells – cell-based, JC-1 fluorescence, 24 h, 100 nL compound, profiling panel (AID 1167). Further: test concentration not given here. The note with it: HepG2 mitochondrial potential, higher = more signal.
Experiment [7] can be described thus: JC-1 mitochondrial signal, unstimulated adipocytes – cell-based, JC-1 fluorescence, 3T3-L1 adipocytes, 24 h, 100 nL compound, profiling panel (AID 1168). Further: test concentration not given here. The note with it: JC-1 mitochondrial fluorescence, higher = more signal, called active from +8 up or from −8 down.
Experiment [8] can be described thus: JC-1 mitochondrial signal, unstimulated myeloma cells – cell-based, JC-1 fluorescence, RPMI8226, 24 h, 100 nL compound, profiling panel (AID 1169). Further: test concentration not given here. The following applies: JC-1 mitochondrial potential fluorescence, higher = more signal.
Experiment [9] in a line: JC-1 mitochondrial signal, unstimulated MM1S myeloma – cell-based, JC-1 fluorescence, 24 h, 100 nL compound, profiling panel (AID 1170). Further: test concentration not given here. The following applies: MM1S mitochondrial potential, higher = more signal.
The nature of experiment [10]: resazurin metabolic signal in A549 cells – cell-based, resazurin fluorescence, 24 h, PK04 Diversity Set, profiling panel (AID 1171). Further: test concentration not given here. The following applies: A549 viability, higher = more signal, called active from +8 up or from −8 down. (In general: The colour change of resazurin is a common sign of viable cells or microbes.)
Experiment [11] can be described thus: resazurin metabolic signal in HepG2 cells – cell-based, resazurin fluorescence, 24 h, PK04 Diversity Set, profiling panel (AID 1172). Further: test concentration not given here. The note with it: HepG2 viability, higher = more signal.
The nature of experiment [12]: budding yeast growth changes without added modifier – OD600, strain BY4716, 24 h, basal condition, primary screen (AID 1173). The following applies: S. cerevisiae BY4716 growth, OD600, 24 h; higher = more signal, called active from +8 up or from −8 down.
Experiment [13] in a line: viability profiling in MM1S myeloma cells – cell-based, resazurin fluorescence, basal, 24 h, PK04 Diversity Set, profiling panel (AID 1174). Further: test concentration not given here. The note with it: higher = more signal, called active from +8 up or from −8 down.
For experiment [14], the target named is Dihydroorotate dehydrogenase (quinone), mitochondrial (Plasmodium falciparum (isolate 3D7)) (UniProt Q08210). In words: inhibition of P. falciparum DHODH – biochemical, C-terminal His tag, absorbance 600 nm, primary screen (AID 1175).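 Further: recombinant parasite enzyme with a five histidine tag at its C terminus; test concentration not given here.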 The note with it: PfDHODH enzyme, DCIP absorbance 600 nm; higher = more signal, called active from +8 up or from −8 down.
Sequence of Dihydroorotate dehydrogenase (quinone), mitochondrial (Plasmodium falciparum (isolate 3D7)) (Q08210 whole entry, looked up): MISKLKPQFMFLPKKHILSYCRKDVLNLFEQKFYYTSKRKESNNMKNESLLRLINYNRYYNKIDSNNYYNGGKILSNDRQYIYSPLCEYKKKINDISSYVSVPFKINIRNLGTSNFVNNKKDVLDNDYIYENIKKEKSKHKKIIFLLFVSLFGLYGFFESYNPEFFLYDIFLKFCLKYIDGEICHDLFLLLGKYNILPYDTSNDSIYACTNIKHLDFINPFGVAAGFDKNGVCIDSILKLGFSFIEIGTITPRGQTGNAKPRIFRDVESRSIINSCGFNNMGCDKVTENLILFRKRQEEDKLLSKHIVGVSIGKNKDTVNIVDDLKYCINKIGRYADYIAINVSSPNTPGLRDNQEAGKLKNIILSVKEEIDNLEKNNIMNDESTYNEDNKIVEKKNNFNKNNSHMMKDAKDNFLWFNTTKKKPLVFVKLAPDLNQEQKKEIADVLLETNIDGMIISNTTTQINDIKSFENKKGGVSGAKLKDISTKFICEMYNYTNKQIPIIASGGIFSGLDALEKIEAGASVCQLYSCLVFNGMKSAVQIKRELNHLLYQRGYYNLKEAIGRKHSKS
Experiment [15] is described as follows: inhibition of PAO1 biofilm formation – strain PAO1, LB-PBS medium, absorbance 600 nm, primary screen (AID 1176). Further: test concentration not given here. The note with it: P. aeruginosa PAO1 growth/biofilm, A600, 12 h; higher = more signal.
Experiment [16] is described as follows: growth modulation of vineyard yeast isolate – strain RM11-1a, OD600, basal, 24 h, primary screen (AID 1177).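 Further: cultures grown under basal conditions with no added stressor; test concentration not given here.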 The note with it: S. cerevisiae RM11-1a growth, OD600, 24 h; higher = more signal, called active from +8 up or from −8 down.
The nature of experiment [17]: growth of efflux-deficient E. coli DRC39 – strain DRC39, OD650, 24 h, E. coli filamentation inducers, primary screen (AID 1178).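 Further: growth measured as culture turbidity by optical density at 650 nm; test concentration not given here.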 The following applies: E. coli DRC39 acrAB, higher = more signal, called active from +8 up or from −8 down.
Experiment [18] is described as follows: growth of efflux-deficient E. coli DRC39 – strain DRC39, OD650, 48 h, E. coli filamentation inducers, primary screen (AID 1179).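 Further: screen aims at cell division blockers that make cells filament.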 The note with it: E. coli DRC39 delta-acrAB growth, higher = more signal, called active from +8 up or from −8 down.
Experiment [19] is described as follows: viability profiling in RPMI8226 myeloma cells – cell-based, resazurin fluorescence, basal, 24 h, PK04 Diversity Set, profiling panel (AID 1180).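 Further: RPMI8826 multiple myeloma cell line at 5000 cells per well; test concentration not given here.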 The following applies: higher = more signal.
Experiment [20] has as its target E3 ubiquitin-protein ligase XIAP (Homo sapiens) (UniProt P98170). In words: small molecules binding XIAP protein – biophysical, small-molecule microarray, fluorescence 635 nm, primary screen (AID 1181).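 Further: score merges 667 nm emission and signal to noise over triplicate slides.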 The note with it: higher = more signal.

Sequence of E3 ubiquitin-protein ligase XIAP (Homo sapiens) (P98170 whole entry, looked up): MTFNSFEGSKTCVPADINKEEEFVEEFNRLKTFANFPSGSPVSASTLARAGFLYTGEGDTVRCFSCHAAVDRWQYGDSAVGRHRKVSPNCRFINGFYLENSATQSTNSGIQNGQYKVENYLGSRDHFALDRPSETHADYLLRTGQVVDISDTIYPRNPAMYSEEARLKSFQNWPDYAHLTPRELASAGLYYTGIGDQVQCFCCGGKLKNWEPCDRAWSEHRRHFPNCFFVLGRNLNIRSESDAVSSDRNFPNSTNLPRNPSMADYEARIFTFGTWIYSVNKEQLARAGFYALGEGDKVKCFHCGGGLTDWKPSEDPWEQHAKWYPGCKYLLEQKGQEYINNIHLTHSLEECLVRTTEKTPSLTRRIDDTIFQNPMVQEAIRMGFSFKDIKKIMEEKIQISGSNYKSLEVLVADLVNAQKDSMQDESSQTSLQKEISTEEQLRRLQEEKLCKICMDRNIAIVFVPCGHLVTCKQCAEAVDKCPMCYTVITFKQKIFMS

On to `O=C1C2=CC[C@H]3C(=O)N(C4CCCCC4)C(=O)[C@H]3[C@H]2[C@H](O)[C@@H]2O[C@H]12`, for which the z-score in experiment [1] is -3.85; in [2], 1.13; in experiment [3], -4.38; in experiment [4], -3.05; in experiment [5] it was -3.91; in [6], 0.771. The z-score in experiment [7] is 2.71 (inactive); in [8], -1.02; in [9], -2.83; in experiment [10], -2.67 (inactive); in experiment [11] it was -3.76; in experiment [12], -5.74 (inactive). Moreover, the z-score in [13] was -7.88 (inactive); in [15], -0.2 (inactive); in experiment [16], -1.83 (inactive); in experiment [17], 0.0488 (inactive); in experiment [18], -1.02 (inactive); in experiment [19] it was -4.05. Further, the composite z-score was -3.96 (inactive) in experiment [14] and 0.0694 in [20].
On to `CCOC(=O)[C@H](CC(C)C)NC(=O)CCC1CC(OC(=O)NCCc2ccc(F)cc2)CC2(CCCC(COC(=O)NCCOC)O2)O1` (stereo not given in full), for which the z-score in [1] is 0.0721; in experiment [2] it was -1.02; in [3], -0.384; in experiment [4], 0.695; in [5] it was 0.124; in experiment [6], -1.21. Besides, the z-score in experiment [7] was -0.459 (inactive); in [8], 0.64; in experiment [9] it was 0.441; in [10], 0.305 (inactive); in [11] it was 0.0369; in experiment [12], 1.02 (inactive). Also, the z-score was 0.581 (inactive) in experiment [13]; 0.283 (inactive) in experiment [15]; 0.963 (inactive) in experiment [16]; 0.0415 (inactive) in experiment [17]; -0.489 (inactive) in experiment [18]; 0.464 in [19]. Besides, the composite z-score in experiment [14] was 0.753 (inactive); in experiment [20], -0.18.
As for `CCCC[C@H]1CN2[C@@H](CC[C@@H](C)[C@@H]2c2ccc(Br)cc2)C(=O)O1`, the z-score in [1] was 0.214; in experiment [2], 0.544; in experiment [3] it was -0.189; in experiment [4], -0.256; in [5], -0.238; in experiment [6] it was 0.13. Also, the z-score in experiment [7] was -0.206 (inactive); in [8] it was -0.221; in experiment [9], 0.94; in experiment [10], 0.8 (inactive); in experiment [11], 0.314; in experiment [12], -2.36 (inactive). The z-score was 1.05 (inactive) in experiment [13]; -0.515 (inactive) in [15]; 0.0621 (inactive) in [16]; -0.959 (inactive) in experiment [17]; -0.985 (inactive) in experiment [18]; 0.919 in experiment [19]. Further, the values for the composite z-score in [14] and in experiment [20] were -0.355 (inactive) and 0.127, respectively.
For the compound `C[C@@H]1CC[C@H]2C(=O)O[C@@H](COc3ccc(C(C)(C)C)cc3)CN2[C@H]1c1ccc(Br)cc1`, the z-score in experiment [1] is 0.255; in experiment [2] it was -0.076; in [3], 0.0944; in [4] it was -1.26; in [5], -0.794; in experiment [6], -1.31. For the same compound, the z-score in experiment [7] was -1.16 (inactive); in experiment [8] it was -0.16; in experiment [9] it was 0.455; in experiment [10] it was 1.71 (inactive); in experiment [11] it was 0.7; in [12] it was -0.481 (inactive). In addition, the z-score was 0.385 (inactive) in experiment [13]; 0.11 (inactive) in experiment [15]; -0.0191 (inactive) in [16]; -0.578 (inactive) in [17]; -0.423 (inactive) in [18]; 0.749 in [19]. The results for the composite z-score in [14] and in experiment [20] were 0.444 (inactive) and -0.327, respectively.
Turning to `O=C1[C@H]2[C@H]3[C@H](O)[C@H](O)CC(=NO[C@@H]4O[C@H](CO)[C@@H](O)[C@H](O)[C@H]4O)[C@@H]3CC[C@H]2C(=O)N1c1cccc(Oc2ccccc2)c1`, the z-score is 0.161 in [1]; -0.45 in experiment [2]; -0.593 in experiment [3]; 0.365 in [4]; -0.815 in experiment [5]; -0.655 in [6]. Further, the z-score in experiment [7] is -0.349 (inactive); in experiment [8], -0.277; in experiment [9] it was -0.229; in [10], 0.39 (inactive); in experiment [11], 0.647; in experiment [12], 0.0857 (inactive). For the same compound, the z-score in [13] was -0.602 (inactive); in experiment [15] it was -0.343 (inactive); in [16] it was 0.0867 (inactive); in experiment [17], -0.492 (inactive); in experiment [18] it was -0.961 (inactive); in experiment [19] it was 0.279. Further, the results for the composite z-score in experiment [14] and in experiment [20] were -0.111 (inactive) and -0.124, respectively.
Turning to `O=C1C=C[C@@H](O)[C@@H]2[C@@H]3C(=O)N(Cc4ccc5c(c4)OCO5)C(=O)[C@@H]3CC[C@@H]12`, the z-score is -0.0516 in [1]; 0.493 in experiment [2]; 0.0311 in [3]; -0.186 in experiment [4]; 0.0706 in experiment [5]; -0.214 in experiment [6]. Also, the z-score in experiment [7] was -0.0146 (inactive); in experiment [8], 0.0398; in experiment [9], 0.652; in experiment [10], -0.701 (inactive); in experiment [11], -0.557; in experiment [12], 0.516 (inactive). The z-score was 0.966 (inactive) in [13]; 0.0122 (inactive) in [15]; -0.129 (inactive) in [16]; 0.207 (inactive) in [17]; -0.173 (inactive) in experiment [18]; 0.422 in [19]. The composite z-score in [14] is 0.0627 (inactive); in experiment [20] it was -0.0233.

(Values after PubChem BioAssay.)
